Out of some 2,300 compounds screened, about 1,000 (43%) were called active. No rule for the calls is given here. So high a share suggests a set chosen from earlier hits. The list shows a part of the results. Results with a measured potency or affinity are listed apart.
Test: modified counter assay using GFP fluorescence, PhoP regulon inhibitor project, dose response (AID 1985)
Conditions: S. Typhi, 4 h; series mostly up to 150 µM

| Compound | outcome |
| --- | --- |
| COc1ccc(OC)c(NC(=O)CCNS(=O)(=O)c2ccc3c(c2)c(=O)n(C)c(=O)n3C)c1 | inactive |
| CCOC(=O)c1[nH]c2ccc(Cl)cc2c1NC(=O)c1nonc1C | inactive |
| Cc1ccc(/C=N/NC(=O)Cc2cccn2C)cc1 | inactive |
| Cc1cc(Cl)ccc1OCC(=O)N/N=C/c1ccncc1 | inactive |
| NS(=O)(=O)c1cc2c(cc1Cl)NC(Cc1ccccc1)NS2(=O)=O (stereo not drawn) | inactive |
| CN(Cc1ccccc1)S(=O)(=O)c1csc(C(N)=O)c1 | inactive |
| Cn1cc(S(=O)(=O)Nc2ccc(OC(F)(F)F)cc2)c(=O)n(C)c1=O | inactive |
| CCOc1ccc2ccccc2c1C(=O)N[C@@H]1C(=O)N2[C@@H]1SC(C)(C)[C@@H]2C(=O)O | inactive |
| CN(C)C(=O)CSc1nnc(Cc2ccc([N+](=O)[O-])cc2)o1 | inactive |
| O=C(c1ccccc1)N1CCN(c2ccc([N+](=O)[O-])c(NCc3ccco3)c2)CC1 | inactive |
| COc1ccc(CCC(=O)NCc2cn3ccccc3n2)cc1 | inactive |
| CCOC(=O)CSc1nnc2c(n1)C1(C)CCC2C1(C)C (stereo not drawn) | inactive |
| O=C(N/N=C/c1ccc(N2CCOCC2)cc1)c1ccc(O)cc1 | inactive |
| CC(C)=CCN1CCN(Cc2nc(-c3ccccc3)cs2)CC1CCO (stereo not drawn) | inactive |
| CC1CCCCN1S(=O)(=O)c1ccc(S(=O)(=O)NCCc2ccncc2)cc1 (stereo not drawn) | inactive |
| Brc1ccc2nc(-c3c[nH]c4ccccc34)cn2c1 | inactive |
| Cc1cccc(OCC(=O)NNc2c3ccccc3nc3ccccc23)c1 | inactive |
| CC1(C)CC(CCNC(=O)c2ccc(-n3cnnn3)cc2)CC(C)(C)N1 | inactive |
| Cc1cc(=O)n(CC(C)C)c(O)c1C#N | inactive |
| Cc1onc(C(=O)/C=C/N(C)C)c1C(=O)Nc1nccs1 | inactive |
| CCOc1ccccc1-c1cc(-c2ccccc2)nc2c1c(=O)n(C)c(=O)n2C | inactive |
| C=C(C)COc1ccc2c(C)c(CCC(=O)NC3CC3)c(=O)oc2c1 | inactive |
| N#Cc1ccc(-c2ccc(OCC(=O)NCCCN3CCCC3=O)cc2)cc1 | inactive |

| Compound | outcome |
| --- | --- |
| CC1(C)CC(=O)C(C(=O)/C=C/NCCc2ccccc2)C(=O)C1 | inactive |
| CC(C)(C)c1ccc(NC(=O)NCc2ccco2)cc1 | inactive |
| Cc1ccc(SCc2[nH]nc3c2C(c2cccnc2)C(C#N)=C(N)O3)cc1 (stereo not drawn) | inactive |
| Nc1cc(N2CCOCC2)c(Cl)cc1[N+](=O)[O-] | inactive |
| C=C(C)Cn1c(SCC#N)nc2ccccc2c1=O | inactive |
| COc1cccc(CNC23CC4CC(CC(C4)C2)C3)c1OCc1ccccc1 | inactive |
| Cc1ccc(NC(=S)NCc2cccs2)cc1 | inactive |
| Cc1ccc(NC(=S)NCc2cccnc2)cc1 | inactive |
| COc1cccc(CNS(=O)(=O)c2ccc3c(c2)NC(=O)CS3)c1 | inactive |
| CC(c1ccccc1)(c1ccccc1)c1ccncc1 | inactive |
| CC(C)SCc1nc2ccccc2[nH]1 | inactive |
| Nc1cncc(C(=O)O)c1 | inactive |
| C/C(=N\NC(=O)COc1ccccc1[N+](=O)[O-])c1cccs1 | inactive |
| CCCC(=NCc1ccccc1)C1=C(O)C(C(=O)OC)C(C)(C)CC1=O (stereo not drawn) | inactive |
| CN1C2=CC=CC=CC2=[N+](C)C12C=CC(=[N+]([O-])[O-])C=C2[N+](=O)[O-] (stereo not drawn) | inactive |
| Cc1cc(Br)cc2cn[nH]c12 | inactive |
| CCCN1C(=O)c2ccc(C(=O)Nc3nccs3)cc2C1=O | inactive |
| O=C(COc1ccc2ccccc2c1)Nc1nccs1 | inactive |
| O=C(Nc1ccccc1)Nc1cccc(Cl)c1 | inactive |
| O=C(CCl)Nc1nccs1 | inactive |
| Cc1[nH]c(=O)[nH]c(=O)c1S(=O)(=O)N1CCCC(C(=O)NCc2ccc3c(c2)OCO3)C1 (stereo not drawn) | inactive |
| COc1ccc(NC(=O)N(CCc2ccccc2)Cc2cc3c(C)cc(C)cc3[nH]c2=O)cc1 | inactive |
| CCCOc1ccc(N2C(=O)C3C(C(C)C)NC4(C(=O)c5ccccc5C4=O)C3C2=O)cc1 (stereo not drawn) | inactive |

| Compound | outcome |
| --- | --- |
| COc1ccc(OC)c(S(=O)(=O)N2CCC(C(=O)NCc3ccccc3OC)CC2)c1 | inactive |
| O=C(NCc1ccccc1)c1ccc(CNc2c(N3CCCC3)c(=O)c2=O)cc1 | inactive |
| Cc1ccc(C(C(=O)NCCc2ccccc2)N(C(=O)c2csnn2)C2CC2)o1 (stereo not drawn) | inactive |
| CCC(C)(c1ccc(C(=O)OC)s1)c1ccc(C(=O)OC)s1 | inactive |
| CN1C(=O)/C(=C2/C=Cc3ccccc3N2CCCS(=O)(=O)O)SC1=S | inactive |
| COc1ccccc1-n1c(SCC(=O)O)nnc1-c1ccc(S(=O)(=O)N2CCCCC2)cc1 | inactive |
| O=C(Nc1ccc(F)cc1)C1CCC(CNc2c(N3CCCCC3)c(=O)c2=O)CC1 (stereo not drawn) | inactive |
| COc1ccccc1Oc1coc2c(CN3CCN(C)CC3)c(O)ccc2c1=O | inactive |
| Cc1c(C(=O)N2CCN(Cc3ccccc3)CC2)sc2ncnc(N3CCOCC3)c12 | inactive |
| CCCC(c1nnnn1Cc1ccc(OC)cc1)N1CCN(c2ccccc2OC)CC1 (stereo not drawn) | inactive |
| Oc1c(CN2CCOCC2)cc(COCc2ccccc2)c2cccnc12 | inactive |
| Oc1ccc(CN2CCN(c3ccccc3)CC2)c2cccnc12 | inactive |
| N#C/C(=C\c1ccc(O)c(O)c1)C(=O)c1ccc(O)c(O)c1 | inactive |
| COc1ccc(CNC(=O)CCC(=O)N2C[C@H]3C[C@H](C2)c2cccc(=O)n2C3)cc1 | inactive |
| CCOC(=O)Cc1nn(C)c(=O)c2ccccc12 | inactive |
| O=C(/C=C/c1c(F)cccc1Cl)N1CCOCC1 | inactive |
| COc1cc(OC)nc(NC(=O)C(C)C)n1 | inactive |
| NC(=O)c1c(NC(=O)CSc2nc(N)cc(=O)[nH]2)sc2c1CCCC2 | inactive |
| COCc1cc(=O)n2[nH]c(C)nc2n1 | inactive |
| Nc1ccc(S(=O)(=O)Nc2ccc(Cl)nn2)cc1 | inactive |
| CC1=C(c2ccccc2)SC2=NCCN21 | inactive |
| CN(C)CCNC(=O)c1ccc(COc2ccc(Cl)cc2Cl)cc1 | inactive |
| O=C(COc1ccc(Cl)cc1)N1CCCCC1 | inactive |

| Compound | outcome |
| --- | --- |
| O=C(NCc1cccnc1)c1ccc(COc2ccc(Cl)cc2)cc1 | inactive |
| Clc1ccc(OCc2nn3c(C4CCCCC4)nnc3s2)c(Cl)c1 | inactive |
| CC(=O)Nc1nc(C)c(-c2csc(Nc3ccc(O)cc3)n2)s1 | inactive |
| Cc1c(O)cccc1C(=O)N[C@@H](CSc1ccccc1)[C@H](O)CN1C[C@H]2CCCC[C@H]2C[C@H]1C(=O)NC(C)(C)C | inactive |
| CCc1nc(SCC(=O)NCCc2ccccc2)c2c(=O)n(C)c(=O)n(C)c2n1 | inactive |
| Cc1cc(=O)oc2c(CN(C)Cc3ccccc3)c(O)ccc12 | inactive |
| O=C(N/N=C\c1ccc(F)cc1)c1ccc(F)cc1 | inactive |
| CC(C)CNC(CC(=O)O)c1ccccc1 (stereo not drawn) | inactive |
| CN(CCOc1ccc(Cl)cc1)CC(O)c1ccccc1 (stereo not drawn) | inactive |
| CC(c1cccnc1)N(CCN(C)C)C(=O)Nc1ccc(Cl)c(Cl)c1 (stereo not drawn) | inactive |
| CCS(=O)(=O)N1CCC(C(=O)NCc2cc(OC)ccc2OC)CC1 | inactive |
| O=[N+]([O-])c1ccc(CN2CCSCC2)cc1 | inactive |
| CNC(CC(=O)c1ccc([N+](=O)[O-])cc1)C(Cl)(Cl)Cl (stereo not drawn) | inactive |
| COc1ccc(Cl)cc1NC(=O)CN(C)CC(=O)Nc1ccccc1C(F)(F)F | inactive |
| Cn1nnnc1SCc1nnc(-c2ccccc2Br)o1 | inactive |
| O=C(Nc1ccc(Cl)cc1)N1CCOC12CCC1(CC2)OCCO1 | inactive |
| Cc1cc(=O)oc2cc(OCC(=O)NC3CCCC3)ccc12 | inactive |
| Cc1ccc(CSc2nc3c(c(=O)[nH]2)CCC3)cc1 | inactive |
| COc1ccc(Nc2c3c(nc4ccccc24)CCC3)cc1 | inactive |
| Cc1cccc(Nc2c3c(nc4ccccc24)CCC3)c1 | inactive |
| FC(F)(F)c1ccccc1NC1=NCCC1 | inactive |
| CCCCNCCCOc1cccc(Cl)c1Cl | inactive |
| COc1ccccc1/C=N/N1C(=O)c2cccc3cccc(c23)C1=O | inactive |

| Compound | outcome |
| --- | --- |
| O=C(NC(=S)Nc1ccc(S(=O)(=O)Nc2nccs2)cc1)c1cccnc1 | inactive |
| C=CCSc1nnc(NC(=O)CSc2nc3ccccc3o2)s1 | inactive |
| CCOC(=O)c1nc2cc3n(c(CC(C)C)c-2c1C)CC(C)=C3C | inactive |
| NS(=O)(=O)c1ccc(CCNC(=O)C(=O)C2C(=O)Nc3ccccc32)cc1 (stereo not drawn) | inactive |
| COc1ccccc1-c1cc2nc(C)c(CCC(=O)NC(C)CCc3ccco3)c(C)n2n1 (stereo not drawn) | inactive |
| CC(C)C(=O)Nc1ccccc1-c1nc2ccccc2[nH]c1=O | inactive |
| COc1cccc(NC(=O)CN(C)C(C)C(=O)Nc2ccc(S(=O)(=O)N3CCOCC3)cc2)c1 (stereo not drawn) | inactive |
| N/C(=N\OC(=O)C(c1ccccc1)c1ccccc1)c1ccncc1 | inactive |
| CCOC(=O)C(O)(NC(=O)c1cccnc1)C(F)(F)F (stereo not drawn) | inactive |
| N/C(=N\OC(=O)COc1ccc2ccccc2c1)c1ccccn1 | inactive |
| O=C(Nc1ccc(S(=O)(=O)N2CCCC2)cc1)c1cccnc1 | inactive |
| COc1ccc(N(C(=O)c2cccnc2)S(=O)(=O)c2ccc(F)cc2)cc1 | inactive |
| O=C1CCCC2=C1C(c1ccncc1)Nc1ccccc1N2 (stereo not drawn) | inactive |
| COCCNC(=O)Cn1cnc2c1c(=O)n(C)c(=O)n2C | inactive |
| c1ccc2sc(N3CN(CCN4CCOCC4)CN(c4nc5ccccc5s4)C3)nc2c1 | inactive |
| CC1CCN(c2nc3ccc(C(=O)NCCCN4CCCCC4)cc3s2)CC1 | inactive |
| COc1ccc2sc(N(CCCN(C)C)C(=O)c3ccc(S(=O)(=O)N4CCc5ccccc5C4)cc3)nc2c1 | inactive |
| CN1CCN(c2ccccc2NC(=O)c2sc3ccccc3c2Cl)CC1 | inactive |
| CN(C)CCOC(=O)c1sc2ccccc2c1Cl | inactive |
| COc1cc(CNCCCN2CCOCC2)c(Br)cc1OCC(=O)Nc1ccccc1C | inactive |
| CCc1c(C)nc2cc(-c3cc(OC)cc(OC)c3)nn2c1N1CCCC1 | inactive |

Reference: PubChem BioAssay AID1985 (Southern Research Specialized Biocontainment Screening …, 2009)
